Screens (PubChem BioAssay)
Cav3 T inh – Cav3.2 calcium influx blockers – cell-based, Fluo-4 calcium fluorescence, FDSS, MLSMR library, primary screen. AID 449739, 2010. B-score at 10 µM. hit rate 4% among 100,000. Cav3.2-expressing cells; hits give low values;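 active = single-dose well whose peak fluorescence ratio is a statistical outlier from its plate by either plate-standardised score or position-corrected B-score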
CYP2C9 act – human CYP2C9 activators, primary screen, biochemical, luminescence | Cytochrome P450 2C9 (Homo sapiens), P11712 | recombinant CYP2C9, luciferin-H conversion; hits give high values; factor 1 = untreated enzyme, 0 = blocked | activation factor at 5 µM | hit rate 1.4% among 96,000 | AID 1024, 2008;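 active = activation factor of 2 or more for CYP2C9 at a 5 µM dose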
CYP2C19 inh – blockers of cytochrome P450 2C19 activity – biochemical, luminescence, ADME assay, primary screen. P33261. inhibition, % at 5 µM. hit rate 21% among 96,000. AID 778, 2007. CYP2C19 Supersomes, luciferin-H EGE luminescence, 30 min;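 active = CYP2C19 inhibition above a set limit at 5 µM in the primary screen, cut at about 50% in these data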
CYP2C9 inhib – blockers of cytochrome P450 2C9 activity – biochemical, luminescence, ADME assay, primary screen; P11712; CYP2C9 Supersomes, luciferin-H conversion; inhibition, % at 5 µM; hit rate 20% among 96,000;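 active = blocking of liver enzyme CYP2C9 beyond about 50% at 5 µM, limit read from the data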
CYP2C19 act – human CYP2C19 activators, primary screen, biochemical, luminescence; AID 1025, 2008; 96,000 tested, under 10 active; activation factor at 5 µM; recombinant CYP2C19, luciferin-H EGE luminescence; hits give high values; 0 = fully inhibited enzyme, 1 = untreated enzyme;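 active = activation factor of at least 2 at 5 µM in the primary screen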
Large screens that a line does not name were inactive. Shown are actives, neighbours in structure and some others; about 27% of the full set was active somewhere.

Cc1ccc(O)c(NC(=O)c2cc3nc4c(c(C(F)(F)F)n3n2)CCc2ccccc2-4)c1	none
O=C(c1c(O)c2ccccc2oc1=O)C1CCCCC1	CYP2C9 inhib 64.9
COc1ccccc1C1(CC(=O)N2CCOCC2)CCOC(C(C)C)C1 (stereo not given)	none
O=C(c1ccc(N2CCCC2=O)cc1)N1CCN(c2ccccc2)CC1	none
CC(=O)c1ccc(NC(=O)CSc2nnc(Cn3c(=O)sc4ccccc43)n2C)cc1	none (no result: CYP2C9 act, CYP2C19 inh, CYP2C9 inhib, CYP2C19 act)
CN(C)c1ccc2c(c1)OC(N)=C(C#N)C2c1cccc(F)c1 (stereo not given)	CYP2C19 inh 92.4, CYP2C9 inhib 80.5 (no result: Cav3 T inh)
Cc1cc(S(=O)(=O)Nc2cccnc2)c(C)s1	none
Cc1ccc(C(=O)NCc2ccc3c(c2)OCO3)cc1N1CCCC1=O	none
Cc1ccc(NC(=O)CCC(=O)OCC(=O)c2ccc(Oc3ccc([N+](=O)[O-])cc3)cc2)c(C)c1	none
C=C1/C(=C\C=C2/CCC[C@]3(C)[C@@H]([C@H](C)CCCC(C)(C)O)CC[C@@H]23)C[C@@H](O)C[C@@H]1O	none (no result: CYP2C9 act, CYP2C19 inh, CYP2C9 inhib, CYP2C19 act)
O=C(NCCN1CCCC1)C1CC(=O)N(C2CCCCC2)C1 (stereo not given)	none
O=C(COc1ccccc1Cl)Nc1ccc2c(c1)OCCO2	none
COc1ccc(NC(=O)CSc2[nH]c(=O)cc(C)c2C#N)cc1OC	none
O=C1c2[nH]nc(-c3ccccc3O)c2C(c2cccc(Cl)c2)N1Cc1ccco1 (stereo not given)	Cav3 T inh -4.3, CYP2C19 inh 87, CYP2C9 inhib 95
C=CCSc1nnc(-c2cc3c(s2)-c2ccccc2CC3)o1	none
O=C(CSc1ncccn1)Nc1ccc(S(=O)(=O)N2CCCCC2)cc1	none
O=c1n(S(=O)(=O)c2cccc3cccnc23)c2ccccc2n1S(=O)(=O)c1cccc2cccnc12	none
CCN(CC)S(=O)(=O)c1ccc(N2CCN(S(=O)(=O)c3ccc4c(c3)OCCO4)CC2)nc1	none
O=C1c2ccccc2C(Nc2ccc3c(c2)OCCO3)N1Cc1ccccc1 (stereo not given)	Cav3 T inh -6.2, CYP2C19 inh 99, CYP2C9 inhib 98
C#CCOCCOCCOCCNc1nc(N2CCOCC2)nc(N2CCN(C(=O)[C@H](C)n3cc(CCCN=C(N)N)nn3)CC2)n1	none (no result: CYP2C9 act, CYP2C19 inh, CYP2C9 inhib, CYP2C19 act)
CCOc1ccc(Nc2ncnc3c2cnn3-c2ccccc2)cc1	none (no result: Cav3 T inh)
Cc1ccc(C(c2sc3ncnn3c2O)N2CC(C)CC(C)C2)cc1 (stereo not given)	CYP2C19 inh 76
c1ccc(COc2ccc(OCCn3cncn3)cc2)cc1	CYP2C19 inh 91.5, CYP2C9 inhib 95.9
COc1ccccc1CNC(=O)CCc1nc2ccccc2c(=O)[nH]1	none
Cc1cccc(NC(=O)C2c3ccccc3C(=O)N3CCc4ccccc4C23)n1 (stereo not given)	none
COc1ccc(/C=N\NS(=O)(=O)c2ccc(C)cc2)cc1COc1ccccc1[N+](=O)[O-]	none (no result: CYP2C9 act, CYP2C19 inh, CYP2C9 inhib, CYP2C19 act)
C=CCNc1nc(N2CCCCC2)c(C#N)c2c1CN(Cc1ccccc1)CC2	CYP2C19 inh 62, CYP2C9 inhib 90
CC(=O)C1=C(O)C(=O)N(c2nccs2)C1c1ccc(Br)cc1 (stereo not given)	CYP2C9 inhib 56.8
C=CCNc1oc(-c2cccs2)nc1C#N	CYP2C19 inh 72
Cc1cc(C)cc(OCC(=O)Nc2nonc2NC(=O)COc2cc(C)cc(C)c2)c1	CYP2C9 inhib 64
O=C(Nc1nnc(COc2ccc(Cl)cc2)s1)c1cccs1	CYP2C9 inhib 55
Cc1c(NC(=O)CSc2nnc3sc4ccccc4n23)c(=O)n(-c2ccccc2)n1C	none
CCN(CC(=O)Nc1cccc(OC)c1)C(=O)C1CCN(C(=O)Nc2ccccc2)CC1	none
CC(=O)c1cccc(NC(=O)CN(c2ccc(C)cc2)S(=O)(=O)c2cccc3nonc23)c1	CYP2C9 inhib 72
CCOC(=O)n1cc(-c2cnc(CNC(=O)C(C)(c3ccccc3)c3ccccc3)o2)c2ccccc21	none (no result: CYP2C9 act, CYP2C19 inh, CYP2C9 inhib, CYP2C19 act)
O=C1N=C(N2CCN(c3cccc4ccccc34)CC2)S/C1=C/c1cccs1	CYP2C19 inh 54
O=C1CCCC2=C1C(c1cccs1)Nc1ccc3ncccc3c12 (stereo not given)	CYP2C19 inh 95, CYP2C9 inhib 94
CC1CCN(c2ccc3c(c2)S(=O)(=O)c2ccccc2C3=O)CC1	none (no result: CYP2C9 act, CYP2C19 inh, CYP2C9 inhib, CYP2C19 act)
Cc1cc(C)c(S(=O)(=O)NCCn2c(C)cc3ccccc32)c(C)c1	CYP2C19 inh 73, CYP2C9 inhib 90
Cc1cccc(C)c1NC(=O)Cn1c(=O)n(CCC(=O)NCc2ccco2)c(=O)c2sccc21	none
Cc1nn(Cc2ccc(C(=O)NC(C)(C)C)o2)c(C)c1Br	CYP2C19 inh 50
CC(C)(C)CC(=O)NCc1ccc(F)cc1	CYP2C19 inh 53
COc1ccccc1N1CCN(C(=O)C(Sc2ccccc2)c2ccccc2)CC1 (stereo not given)	Cav3 T inh -4.6, CYP2C19 inh 61, CYP2C9 inhib 59
O=C(CSC1=NCCS1)Nc1nc2c(s1)CCCC2	none (no result: Cav3 T inh)
Cc1ccc2nc(SCC(=O)c3cc(C)n(C)c3C)[nH]c2c1	CYP2C9 inhib 57
Cc1ccc(S(=O)(=O)Nc2ccccc2-c2ccccc2)cc1	Cav3 T inh -5.75, CYP2C19 inh 57.5
Cc1cccc(NS(=O)(=O)c2cccs2)c1	CYP2C19 inh 93
O=C1c2ccccc2C(=O)N1CCSc1n[nH]c(=S)s1	CYP2C9 inhib 81.6 (no result: Cav3 T inh)
CC1CN(c2oc(-c3ccco3)nc2S(=O)(=O)c2ccccc2)CC(C)O1 (stereo not given)	none
CCCn1c(C(O)c2ccc3c(c2)OCO3)nc2ccccc21 (stereo not given)	CYP2C19 inh 98, CYP2C9 inhib 60
Cc1ccn2cc(-c3ccc(S(=O)(=O)N4CCOCC4)cc3)nc2c1	none (no result: Cav3 T inh)
CC(C)(C)c1ccc(OCCn2ccccc2=O)cc1	CYP2C19 inh 70
NC(=O)c1ccccc1-c1nc(-c2ccccc2)no1	none
CCN(c1cccc(C(F)(F)F)c1)S(=O)(=O)c1ccc2c(c1)CCN2C(=O)C1CC1	Cav3 T inh -4.7
COc1cccc(C=Nc2ccccc2C(=O)Nc2nccs2)c1OC	none
Cc1nc(-c2ccc(Cl)cc2)sc1C1(C)CC(c2cccc([N+](=O)[O-])c2)=NO1 (stereo not given)	none (no result: CYP2C9 act, CYP2C19 inh, CYP2C9 inhib, CYP2C19 act)
O=C(Nc1ncc(Cc2cccc(Cl)c2Cl)s1)c1ccc([N+](=O)[O-])cc1	none
Cn1cnnc1SCc1ccc(-c2ccc(Br)cc2)o1	CYP2C19 inh 93, CYP2C9 inhib 56
CCCCC(=O)Nc1cccc(NC(=O)c2ccccc2Br)c1	CYP2C19 inh 58, CYP2C9 inhib 73
O=C(OCC(=O)N1CCN(c2ccccc2)CC1)c1ccc2ncsc2c1	CYP2C19 inh 73.2
Cc1cc(C)nc(N(C#N)CC(=O)c2ccccc2)n1	CYP2C9 act 2.2
COc1ccc2c(c1)c1ncn(Cc3ccco3)c(=O)c1n2C	CYP2C19 inh 75, CYP2C9 inhib 72
COc1ccc(Nc2ncnc3c2oc2ccccc23)cc1	CYP2C19 inh 55
COc1cccc(OCCCCCCN2CCOCC2)c1	CYP2C19 inh 53.7
COc1ccc(CCNc2oc(COc3ccccc3)nc2C#N)cc1	CYP2C9 inhib 70.2 (no result: Cav3 T inh)
